# High-throughput results: PubChem, National Center for Advancing Translational Sciences (NCATS)
# S2 tox: reduces viability in counter-screen for ATXN expression inhibitors. S2 cells (HEK-293 line with an ATXN2-luciferase reporter) viability, CellTiter-Fluor protease fluorescence, 24 h. Potency, µM (titrated, usually from 56.7 µM), usual class: cytotoxic. 400,000 compounds, 0.49% hits. AID 651635; further: nearly all actives have a fitted effect of over 40% in size
# KB-V1 cytotox: kills drug-selected multidrug resistant KB-V1 cells. KB-V1 MDR cells viability, CellTiter-Glo, 72 h. Potency, µM (series often up to 46.1 µM), actives largely listed as cytotoxic. 400,000 compounds, 3.4% hits. AID 1347076; further: nearly all actives have a fitted effect of over 60% in size
#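 Following 72 h at 37 degrees C with compound, KB-V1 cell viability was read by CellTiter-Glo luminescence, medium being phenol-red-free DMEM plus 10% FBS; concentration-response parameters came from normalized, curve-fitted qHTS data.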
# ATXN2 expr inh: inhibitors of ATXN2 expression | HEK-293 ATXN2-luciferase reporter, luminescence, 24 h | Potency, µM (highest dose often 57 µM), most hits filed as inhibitors | 360,000 compounds, 0.72% hits | AID 1745845; further: nearly all actives have a fitted effect of over 55% in size
#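 qHTS (up to 57 uM final) was run with 24 h compound exposure of reporter cells at 37 °C. Each well was multiplexed: SteadyGlo luminescence measured ATXN2-luciferase expression after a fluorogenic Gly-Phe-AFC viability readout (25 uM final).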
# HT1080-NT tox: kills 2HG-producing HT-1080-NT fibrosarcoma cells; 360,000 compounds, 1.6% hits; Potency, µM (series often up to 46.1 µM), actives largely listed as cytotoxic; HT-1080-NT fibrosarcoma viability, CellTiter-Glo ATP luminescence, 48 h;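 further: NT is the 2HG producing partner of a matched IDH1 knockdown line; nearly all actives have a fitted effect of over 55% in size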
#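 HT-1080-NT fibrosarcoma cells (2HG-overproducing), 750 cells/well in RPMI with 5% FBS, dosed after 2 h and incubated 48 h at 37C. CellTiter-Glo luminescence normalized to DMSO and no-cell wells; concentration-response curves fitted and classed.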
# HT1080 IDH1KD tx: kills HT-1080 cells with IDH1 knockdown; HT-1080 IDH1 knockdown viability, ATP luminescence, 48 h; Potency, µM (titrated, usually from 46.1 µM), hits mostly cytotoxic; 360,000 compounds, 2% hits; AID 686971
#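 After a 2 h attachment period, IDH1KD HT-1080 cells took pin-transferred compound for 48 h at 37 °C; ATP-based luminescence after 10 min room-temperature reagent incubation reported viability.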
# KB-3-1 tox: KB-3-1 parental cell cytotoxicity; KB-3-1 viability, CellTiter-Glo ATP luminescence, 72 h; Potency, µM (series often up to 46.1 µM), hits mostly cytotoxic; 400,000 compounds, 1.4% hits; AID 1347075; further: nearly all actives have a fitted effect of over 60% in size
#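 Using CellTiter-Glo luminescence, growth of non-resistant KB-3-1 adenocarcinoma cells is assessed 72 h after pin-tool compound addition at 37 °C. Normalized responses across the concentration series yield fitted curves.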
# A number is an active result; - = inactive; ? = inconclusive; . = not tested or not shown; ! = a repeat was not active. Shown are actives, neighbours in structure and some others; about 6.2% of the full set was active somewhere. The call rests on the fitted dose curve; in most records, active means well fitted curve in the direction sought with a large enough effect; inconclusive means small, poorly fitted or top-dose-only effect, or another doubt; inactive means no such curve, though single readings can be large; an effect the other way counts as inactive or inconclusive.
SMILES,S2 tox,KB-V1 cytotox,ATXN2 expr inh,HT1080-NT tox,HT1080 IDH1KD tx,KB-3-1 tox
COc1ccc(Cn2c(C(=O)O)c(CNC3CCCCCC3)c3ccc(OC)cc32)cc1,?,?,-,.,.,?
CN(C)CCNC(=O)C(=O)NCC(c1cccnc1)N1CCN(c2ccccc2)CC1 (stereo not given),-,-,-,.,.,-
O=[N+]([O-])c1ccc2c(c1)c1ccccc1n2CCO,.,8.2µM,-,?,?,?
CCc1ccc2oc(C(=O)Nc3ccccc3C(=O)OC)cc(=O)c2c1,-,-,-,.,.,-
COc1ccc(CCNC(=O)COc2ccc(-c3ccc(C#N)cc3)cc2)cc1,-,-,-,-,-,-
CCN1CCN(c2ccc(NC(=O)c3cc4ccccc4cc3OC)cc2C)CC1,?,?,?,?,?,14.6µM
COc1cc(OC)cc(C(=O)Nc2ccc3nc4c(c(Nc5ccc(OC)c(OC)c5)c3c2)CCCC4)c1,28.2µM,-,20µM,.,.,-
CC(=O)Nc1ccc(-c2cn3cc(C)ccc3n2)cc1,-,16µM,-,-,-,-
CC12CCC(c3c(C(=O)Nc4nccs4)nn(-c4ccccc4)c31)C2(C)C (stereo not given),-,-,-,?,14.1µM,-
Cc1ccc(C(=O)C2Oc3ccccc3C3CC(c4ccc(C)cc4)=NN23)cc1 (stereo not given),?,20.6µM,-,-,-,-
Nc1nonc1-n1nnc(C(=O)N/N=C/c2cc(Br)ccc2O)c1CNc1ccccc1,?,-,-,?,23µM,?
Cc1ccc(-c2ccc(=O)n(CC(=O)Nc3ccc(C(C)C)cc3)n2)cc1,?,-,-,.,.,-
COc1cccc(C(=O)Nc2ccccc2OCc2cc(=O)n3cc(C)ccc3n2)c1,.,-,.,.,.,-
CNc1ccc(/C=C2\C=Cc3ccccc32)cc1OC,.,-,.,.,.,?
COc1cc(OC)cc(C(=O)Nc2ccc3nc4n(c(=O)c3c2)CCCC4)c1,-,-,.,-,-,-
CS(=O)(=O)c1cccc(-c2nnc(NC(=O)c3ccc(S(=O)(=O)N4CCCC4)cc3)o2)c1,-,-,-,-,-,-
COC(=O)c1cc(C)nc2c1C(=O)C(=O)C=C2N1CCOCC1,3.16µM,?,3.55µM,6.51µM,5.17µM,?
CC1=CC(C)(C)NC(=S)N1c1cccc(C)c1,-,-,-,8.9µM!,8.9µM!,-
CCCS(=O)(=O)N1CCCC(c2nc(-c3ccc(OC)cc3)no2)C1 (stereo not given),-,13µM,-,-,-,-
C=CC1=C(C(=O)O)N2C(=O)[C@@H](NC(=O)/C(=N/OCC(=O)O)c3csc(N)n3)[C@H]2SC1 (stereo in doubt),-,.,.,.,.,.
Cc1cnc(NC(=O)c2ccc(F)c(S(=O)(=O)N3CCOCC3)c2)s1,-,18.4µM,-,-,-,-
CCc1ccc2c(c1)C1(NN=C(c3ccc(C)cc3)S1)C(=O)N2 (stereo not given),?,?,?,?,20.6µM,?
O=[N+]([O-])c1ccc(Sc2ccncn2)c([N+](=O)[O-])c1,.,?,.,18.4µM,14.6µM,11.6µM
Brc1ccc(CSc2ccc3nnc(-c4cccnc4)n3n2)cc1,-,9.2µM,-,?,?,-
CCc1ccc(NC(=O)C2CCCN(S(=O)(=O)c3ccc4c(c3)CCCN4C(C)=O)C2)cc1 (stereo not given),?,-,?,-,-,-
SMILES,S2 tox,KB-V1 cytotox,ATXN2 expr inh,HT1080-NT tox,HT1080 IDH1KD tx,KB-3-1 tox
COc1ccc(C(=O)Oc2cccc(Nc3ncnc4ccccc34)c2)cc1OC,-,18.4µM,-,-,-,?
COc1ccc(CN(CCCN2CCOCC2)C(=O)Nc2ccccc2)cc1OC,-,7.31µM,-,-,-,-
CCN(CC)CCNC(=O)c1ccc(-c2nc(CN3CCc4ccccc43)c(C)o2)cc1,?,?,?,.,.,-
N=c1c(S(=O)(=O)c2ccc(Cl)cc2)cc2c(=O)n3ccccc3nc2n1CCN1CCOCC1,-,13µM,-,-,-,-
Cc1cc(C)c(S(=O)(=O)N2CCCCC2CCNC(=O)C(=O)NCc2ccco2)c(C)c1 (stereo not given),-,?,?,-,?,?
CC(=O)c1ccc(Nc2nc(=O)c3cccnc3s2)cc1,-,-,-,-,-,-
O=C(c1ccc2c(=O)n3c(nc2c1)CCCCC3)N1CCN(C(c2ccccc2)c2ccccc2)CC1,?,?,-,18µM,10µM,?
C=CCC1(CC=C)CCCN1C(=O)c1cc(COc2ccc(F)c(F)c2)on1,-,-,-,-,-,-
Cc1cc(NCc2ccccn2)n2nc(C)c(-c3ccc(Cl)cc3)c2n1,-,?,?,?,20.6µM,-
CC(=O)NC(Cc1ccccc1)C(=O)OCC(=O)c1ccc(Cl)cc1 (stereo not given),-,-,-,-,-,-
O=C(NCc1ccncc1)c1cccc(S(=O)(=O)NCc2ccccc2)c1,-,?,-,-,-,-
Cc1ccc(NC(=O)CN(CCc2ccccc2)S(=O)(=O)c2ccccc2)c(C)c1,?,-,-,.,.,-
CCOC(=O)C1CCN(C(=O)Cn2c(=O)oc3cc(S(=O)(=O)N4CCC(C)CC4)ccc32)CC1,-,-,-,.,.,-
COC(=O)c1sc(N2C(=O)c3oc4ccccc4c(=O)c3C2c2cccs2)nc1C (stereo not given),-,?,-,-,-,18µM
Cc1ccc(C(=O)Nc2cccc(C(=O)O)c2)cc1S(=O)(=O)N1CCOCC1,-,-,?,-,-,-
Cc1ccc(C)c(Nc2nn3c(=O)c4ccc(C(=O)NCCC5=CCCCC5)cc4nc3s2)c1,-,-,-,.,.,-
O=C(NCCN1CCCCC1)Nc1ccc(F)c(Cl)c1,-,?,-,-,-,-
COc1cc(OC)c(NC(=O)NCCn2nnc3cc(S(=O)(=O)N(C)C)ccc32)cc1Cl,-,-,-,.,.,-
CCN(Cc1ccccc1)C(=O)c1ccccc1C,-,?,-,-,-,-
COc1ccc(CCNC(=O)c2cnc3sc(N4CCC(C)CC4)nn3c2=O)cc1OC,-,-,-,.,.,-
CC(C)(C)C(=O)Nc1ccccc1C(=O)Nc1cccnc1,-,-,-,-,-,-
COc1cccc(NC(=O)N2CCCC2)c1,-,-,.,-,-,-
CC12CCC(=O)N1C(C(=O)Oc1cccc(F)c1)CS2 (stereo not given),-,-,.,-,-,-
